Test results from PubChem BioAssay (NCI).
The panel holds about 79,000 compounds, 15% with a hit somewhere; the sample as a whole holds those more often. Values without a mark were called inactive. The source made the active and inactive calls. Rule as the data show it: active = growth inhibition above about 70%; inactive = the rest.

Key:
[1] = NCI Yeast Anticancer Drug Screen. Data for the rad50 strain (AID 155);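 also: 0% = growth of vehicle-only cultures of the same strain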; conditions: S. cerevisiae rad50 strain growth inhibition, active compounds read high
Procedure, shortened: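 A DNA repair-deficient yeast mutant serves as the test organism; compound-induced growth inhibition is calculated against vehicle-treated cells.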

[2] = NCI Yeast Anticancer Drug Screen. Data for the mec2-1 strain (AID 157); conditions: S. cerevisiae mec2-1 strain, active compounds read high
Procedure, shortened: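 Readout is yeast growth inhibition, normalised to vehicle-treated controls, in the mec2-1 strain exposed to compound.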

[3] = NCI Yeast Anticancer Drug Screen. Data for the sgs1 mgt1 strain (AID 161);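 also: 0% = growth of cultures given vehicle only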; conditions: S. cerevisiae sgs1 mgt1 strain, active compounds read high
Procedure, shortened: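 Growth of a repair-deficient yeast mutant was monitored after compound treatment and expressed as inhibition relative to vehicle-treated cultures.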

[4] = NCI Yeast Anticancer Drug Screen. Data for the cln2 rad14 strain (AID 165);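 also: 0% = growth equal to vehicle treated cultures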; conditions: S. cerevisiae cln2 rad14 strain, active compounds read high
Procedure, shortened: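 Relative to vehicle controls, growth inhibition of compound-treated cln2 rad14 yeast was recorded.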

[5] = NCI Yeast Anticancer Drug Screen. Data for the bub3 strain (AID 167); conditions: S. cerevisiae bub3 mutant strain, active compounds read high
Procedure, shortened: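 Inhibition values come from growth of compound-treated mutant yeast normalised to vehicle-treated controls.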

[6] = NCI Yeast Anticancer Drug Screen. Data for the mlh1 rad18 strain (AID 175); conditions: S. cerevisiae mlh1 rad18 strain growth inhibition, active compounds read high
Procedure, shortened: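 Test agents were incubated with a yeast strain of defined genotype (DNA damage repair defect). Inhibition of growth was derived by comparison with vehicle-exposed cultures.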

[7] = at 5.0 µM (retest, dose inferred, filed as 0.5)
[8] = at 50.0 µM (retest, dose inferred, filed as 5.0)

## O=C1c2ccccc2C(O)(C#Cc2ccccc2)c2cnccc21 (stereo not drawn)
[1]; [7]
  growth inhibition: -6%
[1]; [8]
  growth inhibition: 96% (active)
[1]; at 50.0 µM
  growth inhibition: 97.8% (active)
[2]; [7]
  growth inhibition: -5%
[2]; [8]
  growth inhibition: 97% (active)
[2]; at 50.0 µM
  growth inhibition: 98.5% (active)
[3]; [7]
  growth inhibition: -1%
[3]; [8]
  growth inhibition: 97% (active)
[3]; at 50.0 µM
  growth inhibition: 98.2% (active)
[4]; [7]
  growth inhibition: -11%
[4]; [8]
  growth inhibition: 96% (active)
[4]; at 50.0 µM
  growth inhibition: 97% (active)
[5]; [7]
  growth inhibition: -11%
[5]; [8]
  growth inhibition: 97% (active)
[5]; at 50.0 µM
  growth inhibition: 98.2% (active)

## COc1ccccc1/C=C\C(=O)c1ccccc1
[1]; [7]
  growth inhibition: 2%
[1]; [8]
  growth inhibition: 89% (active)
[1]; at 50.0 µM
  growth inhibition: 98.7% (active)
[2]; [7]
  growth inhibition: 1%
[2]; [8]
  growth inhibition: 98% (active)
[2]; at 50.0 µM
  growth inhibition: 99.4% (active)
[3]; [7]
  growth inhibition: 2%
[3]; [8]
  growth inhibition: 95% (active)
[3]; at 50.0 µM
  growth inhibition: 99.2% (active)
[4]; [7]
  growth inhibition: -4%
[4]; [8]
  growth inhibition: 57%
[4]; at 50.0 µM
  growth inhibition: 89.8% (active)
[5]; [7]
  growth inhibition: 5%
[5]; [8]
  growth inhibition: 98% (active)
[5]; at 50.0 µM
  growth inhibition: 98.8% (active)
[6]; [7]
  growth inhibition: 2%
[6]; [8]
  growth inhibition: 98% (active)
[6]; at 50.0 µM
  growth inhibition: 98.8% (active)

## O=Cc1cc(O)ccc1Br
[1]; [7]
  growth inhibition: 33%
[1]; [8]
  growth inhibition: 96% (active)
[1]; at 50.0 µM
  growth inhibition: 71.3% (active)
[2]; [7]
  growth inhibition: 28%
[2]; [8]
  growth inhibition: 96% (active)
[2]; at 50.0 µM
  growth inhibition: 76.8% (active)
[3]; [7]
  growth inhibition: 37%
[3]; [8]
  growth inhibition: 97% (active)
[3]; at 50.0 µM
  growth inhibition: 91.6% (active)
[4]; [7]
  growth inhibition: 29%
[4]; [8]
  growth inhibition: 58%
[4]; at 50.0 µM
  growth inhibition: 82.7% (active)
[5]; [7]
  growth inhibition: 40%
[5]; [8]
  growth inhibition: 99% (active)
[5]; at 50.0 µM
  growth inhibition: 89.3% (active)
[6]; [7]
  growth inhibition: 32%
[6]; [8]
  growth inhibition: 98% (active)
[6]; at 50.0 µM
  growth inhibition: 79.6% (active)

## O=Cc1ccc(O)c2ccccc12
[1]; [7]
  growth inhibition: -3%
[1]; [8]
  growth inhibition: 66%
[1]; at 50.0 µM
  growth inhibition: 63.2%
[2]; [7]
  growth inhibition: 1%
[2]; [8]
  growth inhibition: 47%
[2]; at 50.0 µM
  growth inhibition: 76.6% (active)
[3]; [7]
  growth inhibition: -9%
[3]; [8]
  growth inhibition: 85% (active)
[3]; at 50.0 µM
  growth inhibition: 75.6% (active)
[4]; [7]
  growth inhibition: 1%
[4]; [8]
  growth inhibition: 23%
[4]; at 50.0 µM
  growth inhibition: 32.8%
[5]; [7]
  growth inhibition: -1%
[5]; [8]
  growth inhibition: 78% (active)
[5]; at 50.0 µM
  growth inhibition: 48%
[6]; [7]
  growth inhibition: -5%
[6]; [8]
  growth inhibition: 88% (active)
[6]; at 50.0 µM
  growth inhibition: 64.5%

## COc1ccc(C(SCC(N)C(=O)O)(c2ccc(OC)cc2)c2ccc(OC)cc2)cc1 (stereo not drawn)
[1]; [7]
  growth inhibition: -11%
[1]; [8]
  growth inhibition: 97% (active)
[1]; at 50.0 µM
  growth inhibition: 94.7% (active)
[2]; [7]
  growth inhibition: -7%
[2]; [8]
  growth inhibition: 99% (active)
[2]; at 50.0 µM
  growth inhibition: 96.3% (active)
[3]; [7]
  growth inhibition: -4%
[3]; [8]
  growth inhibition: 99% (active)
[3]; at 50.0 µM
  growth inhibition: 96.3% (active)
[4]; [7]
  growth inhibition: -7%
[4]; [8]
  growth inhibition: 98% (active)
[4]; at 50.0 µM
  growth inhibition: 94.7% (active)
[5]; [7]
  growth inhibition: 15%
[5]; [8]
  growth inhibition: 98% (active)
[5]; at 50.0 µM
  growth inhibition: 96.5% (active)

## O=C(O)CC1(C(=O)O)CCCCC1
[1]; [7]
  growth inhibition: -9%
[1]; [8]
  growth inhibition: 15%
[1]; at 50.0 µM
  growth inhibition: -16.4%
[2]; [7]
  growth inhibition: -4%
[2]; [8]
  growth inhibition: -1%
[2]; at 50.0 µM
  growth inhibition: -16.6%
[3]; [7]
  growth inhibition: -5%
[3]; [8]
  growth inhibition: -13%
[3]; at 50.0 µM
  growth inhibition: -21.6%
[4]; [7]
  growth inhibition: 6%
[4]; [8]
  growth inhibition: 0%
[4]; at 50.0 µM
  growth inhibition: 18.4%
[5]; [7]
  growth inhibition: -13%
[5]; [8]
  growth inhibition: -14%
[5]; at 50.0 µM
  growth inhibition: -6.9%
[6]; [7]
  growth inhibition: 11%
[6]; [8]
  growth inhibition: 17%
[6]; at 50.0 µM
  growth inhibition: 2.7%

## COc1ccc(C2C3=C(CCCC3=O)Oc3cc4c(cc32)OCO4)cc1 (stereo not drawn)
[1]; [7]
  growth inhibition: 2%
[1]; [8]
  growth inhibition: 68%
[1]; at 50.0 µM
  growth inhibition: 98% (active)
[2]; [7]
  growth inhibition: 5%
[2]; [8]
  growth inhibition: 76% (active)
[2]; at 50.0 µM
  growth inhibition: 96.7% (active)
[3]; [7]
  growth inhibition: -6%
[3]; [8]
  growth inhibition: 64%
[3]; at 50.0 µM
  growth inhibition: 97.3% (active)
[4]; [7]
  growth inhibition: 22%
[4]; [8]
  growth inhibition: 67%
[4]; at 50.0 µM
  growth inhibition: 96.3% (active)
[5]; [7]
  growth inhibition: -2%
[5]; [8]
  growth inhibition: 79% (active)
[5]; at 50.0 µM
  growth inhibition: 95.9% (active)
[6]; [7]
  growth inhibition: 0%
[6]; [8]
  growth inhibition: 91% (active)
[6]; at 50.0 µM
  growth inhibition: 98.2% (active)

## CCOc1ccc(-c2nc3ccc(-c4nc5ccc(N6CCN(C)CC6)cc5[nH]4)cc3[nH]2)cc1
[1]; [7]
  growth inhibition: 28%
[1]; [8]
  growth inhibition: 98% (active)
[1]; at 50.0 µM
  growth inhibition: 88.7% (active)
[2]; [7]
  growth inhibition: 23%
[2]; [8]
  growth inhibition: 99% (active)
[2]; at 50.0 µM
  growth inhibition: 92.9% (active)
[3]; [7]
  growth inhibition: 42%
[3]; [8]
  growth inhibition: 99% (active)
[3]; at 50.0 µM
  growth inhibition: 90.2% (active)
[4]; [7]
  growth inhibition: 31%
[4]; [8]
  growth inhibition: 52%
[4]; at 50.0 µM
  growth inhibition: 91.5% (active)
[5]; [7]
  growth inhibition: 41%
[5]; [8]
  growth inhibition: 98% (active)
[5]; at 50.0 µM
  growth inhibition: 89.1% (active)

## FC(F)(F)c1[nH]nc(-c2cc3ccccc3o2)c1N=NN1CCOCC1
[1]; [7]
  growth inhibition: 99% (active)
[1]; [8]
  growth inhibition: 99% (active)
[1]; at 50.0 µM
  growth inhibition: 99.2% (active)
[2]; [7]
  growth inhibition: 100% (active)
[2]; [8]
  growth inhibition: 99% (active)
[2]; at 50.0 µM
  growth inhibition: 99.5% (active)
[3]; [7]
  growth inhibition: 100% (active)
[3]; [8]
  growth inhibition: 99% (active)
[3]; at 50.0 µM
  growth inhibition: 99.5% (active)
[4]; [7]
  growth inhibition: 99% (active)
[4]; [8]
  growth inhibition: 99% (active)
[4]; at 50.0 µM
  growth inhibition: 99.6% (active)
[5]; [7]
  growth inhibition: 100% (active)
[5]; [8]
  growth inhibition: 99% (active)
[5]; at 50.0 µM
  growth inhibition: 99.5% (active)

## CCOC(=O)C(C)(c1c(C)[nH]c2ccccc12)c1c(C)[nH]c2ccccc12
[1]; [7]
  growth inhibition: 1%
[1]; [8]
  growth inhibition: 96% (active)
[1]; at 50.0 µM
  growth inhibition: 94.8% (active)
[2]; [7]
  growth inhibition: -1%
[2]; [8]
  growth inhibition: 94% (active)
[2]; at 50.0 µM
  growth inhibition: 95.6% (active)
[3]; [7]
  growth inhibition: 3%
[3]; [8]
  growth inhibition: 87% (active)
[3]; at 50.0 µM
  growth inhibition: 95.8% (active)
[4]; [7]
  growth inhibition: 4%
[4]; [8]
  growth inhibition: 95% (active)
[4]; at 50.0 µM
  growth inhibition: 93% (active)
[5]; [7]
  growth inhibition: 6%
[5]; [8]
  growth inhibition: 96% (active)
[5]; at 50.0 µM
  growth inhibition: 95.5% (active)
[6]; [7]
  growth inhibition: 5%
[6]; [8]
  growth inhibition: 92% (active)
[6]; at 50.0 µM
  growth inhibition: 95.3% (active)
